According to the supplement of paper PMC11732987, “Enantioselective OTUD7B fragment discovery through chemoproteomics screening and high-throughput optimisation” (Communications Chemistry, 2025):

Experiments:
Experiment in all cases: log2 ratio of Biotin-Ahx-Ub-VS probe labelling (fragment/DMSO); higher = less target engagement (more negative = stronger competition), active = hit call of the paper (q ≤ 0.05, log2 ratio ≤ -1)
Details in all cases: compound concentration: 200 uM; treatment time: 3 h
USP42 = molecular target: T1, USP42 (UniProt Q9H9J4)
T1 sequence (whole entry): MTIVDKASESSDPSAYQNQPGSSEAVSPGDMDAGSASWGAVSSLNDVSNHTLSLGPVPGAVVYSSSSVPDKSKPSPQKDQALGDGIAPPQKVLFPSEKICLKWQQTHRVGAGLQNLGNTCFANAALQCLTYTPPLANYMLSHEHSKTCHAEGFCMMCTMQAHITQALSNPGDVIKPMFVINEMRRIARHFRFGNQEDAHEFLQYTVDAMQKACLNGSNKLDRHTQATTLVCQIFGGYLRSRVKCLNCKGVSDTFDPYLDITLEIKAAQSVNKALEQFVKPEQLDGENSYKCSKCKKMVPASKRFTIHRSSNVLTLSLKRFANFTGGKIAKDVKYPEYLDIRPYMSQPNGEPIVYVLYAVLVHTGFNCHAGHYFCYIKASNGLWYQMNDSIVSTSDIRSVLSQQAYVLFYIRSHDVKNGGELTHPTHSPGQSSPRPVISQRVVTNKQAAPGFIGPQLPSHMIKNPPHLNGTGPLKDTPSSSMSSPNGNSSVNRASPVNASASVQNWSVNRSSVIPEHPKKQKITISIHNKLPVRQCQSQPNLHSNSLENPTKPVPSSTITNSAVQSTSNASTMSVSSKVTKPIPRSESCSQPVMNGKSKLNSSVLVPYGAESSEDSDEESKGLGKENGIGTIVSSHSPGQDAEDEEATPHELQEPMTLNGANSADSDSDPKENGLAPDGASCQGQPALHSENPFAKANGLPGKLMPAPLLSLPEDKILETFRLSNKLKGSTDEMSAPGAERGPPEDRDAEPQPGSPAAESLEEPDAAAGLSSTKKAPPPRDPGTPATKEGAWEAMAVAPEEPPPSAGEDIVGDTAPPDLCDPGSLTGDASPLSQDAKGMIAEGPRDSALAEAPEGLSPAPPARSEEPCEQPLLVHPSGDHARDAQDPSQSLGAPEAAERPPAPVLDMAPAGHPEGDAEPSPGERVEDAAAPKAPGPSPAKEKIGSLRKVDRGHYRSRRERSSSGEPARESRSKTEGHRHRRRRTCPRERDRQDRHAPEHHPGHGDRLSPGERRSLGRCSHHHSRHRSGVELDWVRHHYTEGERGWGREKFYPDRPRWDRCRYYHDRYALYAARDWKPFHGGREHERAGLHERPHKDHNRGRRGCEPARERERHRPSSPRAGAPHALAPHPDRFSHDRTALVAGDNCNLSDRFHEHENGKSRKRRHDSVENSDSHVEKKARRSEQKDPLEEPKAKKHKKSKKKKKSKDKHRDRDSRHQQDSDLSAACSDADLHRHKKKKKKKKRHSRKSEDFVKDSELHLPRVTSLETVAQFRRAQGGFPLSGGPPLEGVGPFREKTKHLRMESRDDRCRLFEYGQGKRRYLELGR
Outline: (§1)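 Fragment (200 µM) or vehicle was incubated for 3 h with triplicate HEK293T lysate samples of 495 µg, which were then treated with Biotin-Ahx-Ub-VS at 0.5 µM final for 1 h. Labelled DUBs were enriched on NeutrAvidin, digested with LysC and trypsin, and analysed by diaPASEF LC-MS/MS. Values are average log2 fragment/vehicle ratios from an unpaired t-test on global-median-normalised Spectronaut label-free quantities, using proteins with ≥2 unique peptides.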

USP46 = USP46 (UniProt P62068)
Outline: as §1

USP47 = molecular target: T2, USP47 (UniProt Q96K76)
T2 sequence (whole entry): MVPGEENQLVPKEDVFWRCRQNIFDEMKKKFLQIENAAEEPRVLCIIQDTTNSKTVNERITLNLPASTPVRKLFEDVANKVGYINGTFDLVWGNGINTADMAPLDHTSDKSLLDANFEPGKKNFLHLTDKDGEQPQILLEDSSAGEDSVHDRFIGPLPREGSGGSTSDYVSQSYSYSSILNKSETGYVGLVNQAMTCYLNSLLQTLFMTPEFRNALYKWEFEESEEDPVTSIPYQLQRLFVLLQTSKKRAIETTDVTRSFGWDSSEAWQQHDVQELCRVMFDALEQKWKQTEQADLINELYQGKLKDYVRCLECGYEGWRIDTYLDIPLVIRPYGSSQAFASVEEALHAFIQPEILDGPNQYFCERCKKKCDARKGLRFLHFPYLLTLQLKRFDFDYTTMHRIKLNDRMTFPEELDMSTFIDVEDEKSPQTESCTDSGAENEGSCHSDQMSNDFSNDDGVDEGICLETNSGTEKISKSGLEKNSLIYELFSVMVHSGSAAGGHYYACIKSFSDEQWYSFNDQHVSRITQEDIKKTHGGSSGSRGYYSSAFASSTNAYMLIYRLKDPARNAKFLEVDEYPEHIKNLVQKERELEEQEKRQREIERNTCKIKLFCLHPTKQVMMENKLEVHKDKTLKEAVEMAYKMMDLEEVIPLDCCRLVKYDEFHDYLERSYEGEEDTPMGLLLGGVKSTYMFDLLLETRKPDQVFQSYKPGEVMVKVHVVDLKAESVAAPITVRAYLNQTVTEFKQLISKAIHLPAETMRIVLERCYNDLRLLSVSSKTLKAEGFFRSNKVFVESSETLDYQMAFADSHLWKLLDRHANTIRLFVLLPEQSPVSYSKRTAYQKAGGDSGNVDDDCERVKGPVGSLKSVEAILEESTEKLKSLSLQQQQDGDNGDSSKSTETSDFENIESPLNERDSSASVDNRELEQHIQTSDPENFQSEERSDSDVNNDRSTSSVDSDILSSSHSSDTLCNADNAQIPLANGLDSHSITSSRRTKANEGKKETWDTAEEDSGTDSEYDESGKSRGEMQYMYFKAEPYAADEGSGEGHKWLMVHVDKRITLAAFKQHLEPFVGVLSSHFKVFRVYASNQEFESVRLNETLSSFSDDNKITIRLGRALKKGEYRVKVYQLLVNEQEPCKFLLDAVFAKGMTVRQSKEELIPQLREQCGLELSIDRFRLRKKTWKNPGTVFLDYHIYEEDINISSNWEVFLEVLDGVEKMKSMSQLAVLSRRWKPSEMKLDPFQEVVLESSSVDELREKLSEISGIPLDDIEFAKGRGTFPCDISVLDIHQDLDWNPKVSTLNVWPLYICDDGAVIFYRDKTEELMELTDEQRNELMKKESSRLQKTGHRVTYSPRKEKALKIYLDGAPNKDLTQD
Outline: as §1

USP48 = molecular target: T3, USP48 (UniProt Q86UV5)
T3 sequence (whole entry): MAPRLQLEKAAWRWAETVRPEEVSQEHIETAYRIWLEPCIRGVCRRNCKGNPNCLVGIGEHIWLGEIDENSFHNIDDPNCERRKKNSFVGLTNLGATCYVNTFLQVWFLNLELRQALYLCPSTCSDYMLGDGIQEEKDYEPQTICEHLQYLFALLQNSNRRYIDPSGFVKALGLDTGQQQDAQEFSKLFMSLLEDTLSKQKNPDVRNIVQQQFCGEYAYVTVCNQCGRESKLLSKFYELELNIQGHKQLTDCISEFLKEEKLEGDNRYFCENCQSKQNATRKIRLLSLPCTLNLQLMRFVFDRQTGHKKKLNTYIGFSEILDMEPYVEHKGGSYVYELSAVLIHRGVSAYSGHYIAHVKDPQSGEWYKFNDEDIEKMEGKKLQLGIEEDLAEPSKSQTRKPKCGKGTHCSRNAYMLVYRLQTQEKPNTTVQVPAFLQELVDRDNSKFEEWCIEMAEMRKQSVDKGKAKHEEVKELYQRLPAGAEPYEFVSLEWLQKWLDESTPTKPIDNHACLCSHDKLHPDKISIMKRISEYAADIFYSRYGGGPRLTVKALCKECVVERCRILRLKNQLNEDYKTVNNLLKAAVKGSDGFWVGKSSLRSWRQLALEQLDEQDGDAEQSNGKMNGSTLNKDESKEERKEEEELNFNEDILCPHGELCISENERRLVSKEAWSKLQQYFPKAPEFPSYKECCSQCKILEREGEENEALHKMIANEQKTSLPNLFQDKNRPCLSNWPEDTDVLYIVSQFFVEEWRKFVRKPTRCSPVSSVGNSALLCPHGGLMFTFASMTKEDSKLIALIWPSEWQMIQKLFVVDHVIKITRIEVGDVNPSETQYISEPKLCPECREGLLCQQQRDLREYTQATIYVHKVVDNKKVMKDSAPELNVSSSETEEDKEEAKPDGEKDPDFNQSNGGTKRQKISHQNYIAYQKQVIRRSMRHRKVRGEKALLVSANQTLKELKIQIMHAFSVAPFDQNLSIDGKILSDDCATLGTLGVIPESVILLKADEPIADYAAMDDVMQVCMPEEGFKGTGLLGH
Outline: as §1

USP5 = molecular target: T4, USP5 (UniProt P45974)
T4 sequence (whole entry): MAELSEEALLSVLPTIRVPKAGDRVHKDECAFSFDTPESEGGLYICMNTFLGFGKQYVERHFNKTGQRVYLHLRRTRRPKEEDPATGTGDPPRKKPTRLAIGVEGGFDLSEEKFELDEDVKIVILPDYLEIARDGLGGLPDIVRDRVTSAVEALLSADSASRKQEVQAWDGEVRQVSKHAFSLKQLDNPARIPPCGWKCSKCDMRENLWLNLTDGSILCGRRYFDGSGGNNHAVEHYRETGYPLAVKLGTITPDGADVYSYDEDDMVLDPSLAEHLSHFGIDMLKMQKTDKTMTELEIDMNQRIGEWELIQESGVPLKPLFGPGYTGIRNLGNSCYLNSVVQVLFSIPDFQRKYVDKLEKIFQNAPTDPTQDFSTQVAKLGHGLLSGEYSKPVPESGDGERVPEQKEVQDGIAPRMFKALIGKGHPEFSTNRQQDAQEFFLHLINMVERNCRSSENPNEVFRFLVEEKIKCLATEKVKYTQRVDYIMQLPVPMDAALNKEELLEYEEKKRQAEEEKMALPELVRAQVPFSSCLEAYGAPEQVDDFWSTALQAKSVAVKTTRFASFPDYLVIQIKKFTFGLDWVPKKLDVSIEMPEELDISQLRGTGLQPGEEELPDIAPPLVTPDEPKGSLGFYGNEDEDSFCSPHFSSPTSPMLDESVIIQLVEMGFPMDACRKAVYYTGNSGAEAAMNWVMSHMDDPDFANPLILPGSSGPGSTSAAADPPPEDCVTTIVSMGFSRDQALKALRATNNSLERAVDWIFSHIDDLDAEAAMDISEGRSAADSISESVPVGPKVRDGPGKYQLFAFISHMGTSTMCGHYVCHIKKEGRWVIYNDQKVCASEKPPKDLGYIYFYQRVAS
Outline: as §1

USP54 = USP54 (UniProt Q70EL1)
Outline: as §1

USP7 = USP7 (UniProt Q93009)
Outline: as §1

USP8 = molecular target: T5, USP8 (UniProt P40818)
T5 sequence (whole entry): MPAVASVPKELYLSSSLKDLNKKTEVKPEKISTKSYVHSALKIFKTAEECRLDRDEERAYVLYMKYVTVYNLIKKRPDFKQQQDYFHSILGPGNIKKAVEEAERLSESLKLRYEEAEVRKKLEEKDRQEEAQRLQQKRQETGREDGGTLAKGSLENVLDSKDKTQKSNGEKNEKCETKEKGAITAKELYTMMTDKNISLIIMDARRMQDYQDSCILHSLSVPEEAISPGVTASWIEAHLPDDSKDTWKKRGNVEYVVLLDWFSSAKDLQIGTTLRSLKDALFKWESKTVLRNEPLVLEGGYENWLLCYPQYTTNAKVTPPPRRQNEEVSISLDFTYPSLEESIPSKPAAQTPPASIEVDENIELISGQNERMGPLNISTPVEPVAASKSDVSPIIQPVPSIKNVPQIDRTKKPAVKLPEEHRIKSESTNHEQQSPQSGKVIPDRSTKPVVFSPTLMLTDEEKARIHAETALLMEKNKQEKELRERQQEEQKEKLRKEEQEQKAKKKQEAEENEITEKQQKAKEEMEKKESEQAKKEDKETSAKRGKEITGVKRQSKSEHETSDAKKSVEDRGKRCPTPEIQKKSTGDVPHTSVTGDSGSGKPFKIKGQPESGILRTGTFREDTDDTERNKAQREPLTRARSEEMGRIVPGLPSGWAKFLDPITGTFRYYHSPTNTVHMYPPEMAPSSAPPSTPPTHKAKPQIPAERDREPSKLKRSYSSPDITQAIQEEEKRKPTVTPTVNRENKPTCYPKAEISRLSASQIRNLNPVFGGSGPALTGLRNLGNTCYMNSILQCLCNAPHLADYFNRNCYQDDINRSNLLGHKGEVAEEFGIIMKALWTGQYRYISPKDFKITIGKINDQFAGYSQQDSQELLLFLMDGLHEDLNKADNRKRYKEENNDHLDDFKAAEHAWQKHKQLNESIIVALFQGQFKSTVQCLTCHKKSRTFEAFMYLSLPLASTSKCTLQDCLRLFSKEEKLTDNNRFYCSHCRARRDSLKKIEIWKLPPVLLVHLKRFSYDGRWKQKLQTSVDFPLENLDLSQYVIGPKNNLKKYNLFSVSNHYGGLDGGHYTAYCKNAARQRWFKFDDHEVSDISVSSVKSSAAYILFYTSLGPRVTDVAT
Outline: as §1

Measured: log2 ratio of Biotin-Ahx-Ub-VS probe labelling

Sequence of USP54 (Q70EL1 whole entry): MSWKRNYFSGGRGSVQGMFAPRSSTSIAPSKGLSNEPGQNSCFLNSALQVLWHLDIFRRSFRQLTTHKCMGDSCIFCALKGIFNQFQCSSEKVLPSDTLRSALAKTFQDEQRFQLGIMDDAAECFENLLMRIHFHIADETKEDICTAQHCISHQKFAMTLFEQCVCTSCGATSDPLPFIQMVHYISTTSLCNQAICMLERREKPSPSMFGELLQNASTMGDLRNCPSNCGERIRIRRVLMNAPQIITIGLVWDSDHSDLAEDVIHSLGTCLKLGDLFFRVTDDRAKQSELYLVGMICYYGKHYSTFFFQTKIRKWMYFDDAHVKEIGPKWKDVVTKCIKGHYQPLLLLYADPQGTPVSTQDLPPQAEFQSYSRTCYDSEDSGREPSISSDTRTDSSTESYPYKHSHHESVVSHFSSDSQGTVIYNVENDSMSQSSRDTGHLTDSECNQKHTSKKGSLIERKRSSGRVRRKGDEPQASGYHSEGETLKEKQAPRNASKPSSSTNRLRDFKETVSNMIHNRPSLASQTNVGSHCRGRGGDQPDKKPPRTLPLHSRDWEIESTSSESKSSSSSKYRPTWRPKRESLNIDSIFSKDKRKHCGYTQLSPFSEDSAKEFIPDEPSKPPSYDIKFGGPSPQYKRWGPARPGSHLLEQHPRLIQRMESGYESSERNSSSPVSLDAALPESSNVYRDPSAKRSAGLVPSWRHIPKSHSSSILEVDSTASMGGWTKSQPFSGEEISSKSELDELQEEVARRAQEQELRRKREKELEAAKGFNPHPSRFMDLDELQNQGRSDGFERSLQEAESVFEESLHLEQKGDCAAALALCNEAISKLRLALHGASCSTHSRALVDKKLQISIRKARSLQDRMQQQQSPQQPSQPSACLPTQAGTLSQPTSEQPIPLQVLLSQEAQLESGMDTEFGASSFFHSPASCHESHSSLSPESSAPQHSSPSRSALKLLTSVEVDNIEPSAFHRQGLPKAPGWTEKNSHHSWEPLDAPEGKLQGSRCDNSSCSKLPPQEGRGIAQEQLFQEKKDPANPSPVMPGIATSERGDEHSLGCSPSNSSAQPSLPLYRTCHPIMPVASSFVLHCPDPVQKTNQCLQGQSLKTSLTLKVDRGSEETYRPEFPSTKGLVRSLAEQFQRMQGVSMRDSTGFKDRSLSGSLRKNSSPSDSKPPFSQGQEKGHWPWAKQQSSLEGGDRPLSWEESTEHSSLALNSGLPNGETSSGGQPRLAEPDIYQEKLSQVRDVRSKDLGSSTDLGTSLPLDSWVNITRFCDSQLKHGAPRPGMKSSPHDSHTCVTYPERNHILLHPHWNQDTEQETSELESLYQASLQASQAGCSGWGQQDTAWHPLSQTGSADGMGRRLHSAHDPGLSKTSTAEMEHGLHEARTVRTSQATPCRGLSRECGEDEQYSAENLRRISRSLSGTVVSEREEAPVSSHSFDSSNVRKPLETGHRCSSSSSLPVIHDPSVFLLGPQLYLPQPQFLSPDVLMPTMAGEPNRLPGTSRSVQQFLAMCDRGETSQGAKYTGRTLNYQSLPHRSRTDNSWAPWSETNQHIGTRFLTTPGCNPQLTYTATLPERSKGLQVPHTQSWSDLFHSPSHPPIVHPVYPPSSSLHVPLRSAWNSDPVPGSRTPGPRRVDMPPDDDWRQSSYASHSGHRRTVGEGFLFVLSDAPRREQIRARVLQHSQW
Sequence of USP7 (Q93009 whole entry, looked up): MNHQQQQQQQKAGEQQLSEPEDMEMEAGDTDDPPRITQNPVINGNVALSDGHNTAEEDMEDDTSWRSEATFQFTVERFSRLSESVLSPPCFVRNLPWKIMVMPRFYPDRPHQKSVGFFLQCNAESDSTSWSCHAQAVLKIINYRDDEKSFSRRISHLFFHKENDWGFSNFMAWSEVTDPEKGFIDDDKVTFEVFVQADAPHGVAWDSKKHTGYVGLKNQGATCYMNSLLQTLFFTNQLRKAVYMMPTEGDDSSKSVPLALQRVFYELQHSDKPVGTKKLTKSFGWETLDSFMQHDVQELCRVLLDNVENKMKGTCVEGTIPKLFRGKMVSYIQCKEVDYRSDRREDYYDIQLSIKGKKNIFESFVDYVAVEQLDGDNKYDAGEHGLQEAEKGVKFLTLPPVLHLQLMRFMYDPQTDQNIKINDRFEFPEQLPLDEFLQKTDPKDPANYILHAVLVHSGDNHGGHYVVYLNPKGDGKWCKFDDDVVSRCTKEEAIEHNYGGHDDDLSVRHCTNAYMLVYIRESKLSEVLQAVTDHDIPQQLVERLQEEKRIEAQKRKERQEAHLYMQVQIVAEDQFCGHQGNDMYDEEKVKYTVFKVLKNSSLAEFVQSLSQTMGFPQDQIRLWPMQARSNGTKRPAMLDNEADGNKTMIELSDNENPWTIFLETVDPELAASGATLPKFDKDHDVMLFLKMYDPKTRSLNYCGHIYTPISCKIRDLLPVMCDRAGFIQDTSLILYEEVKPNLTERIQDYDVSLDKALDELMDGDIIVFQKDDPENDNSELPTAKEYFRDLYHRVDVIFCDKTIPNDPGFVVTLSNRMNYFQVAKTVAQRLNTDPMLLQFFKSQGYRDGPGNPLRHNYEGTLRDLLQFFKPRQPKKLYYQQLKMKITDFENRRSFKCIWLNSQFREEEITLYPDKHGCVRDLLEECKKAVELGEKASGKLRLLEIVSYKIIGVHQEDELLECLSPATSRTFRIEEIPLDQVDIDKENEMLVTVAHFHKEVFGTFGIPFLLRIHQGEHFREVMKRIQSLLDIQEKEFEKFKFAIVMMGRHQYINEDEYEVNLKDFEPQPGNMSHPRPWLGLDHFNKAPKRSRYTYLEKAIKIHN
Sequence of USP46 (P62068 whole entry): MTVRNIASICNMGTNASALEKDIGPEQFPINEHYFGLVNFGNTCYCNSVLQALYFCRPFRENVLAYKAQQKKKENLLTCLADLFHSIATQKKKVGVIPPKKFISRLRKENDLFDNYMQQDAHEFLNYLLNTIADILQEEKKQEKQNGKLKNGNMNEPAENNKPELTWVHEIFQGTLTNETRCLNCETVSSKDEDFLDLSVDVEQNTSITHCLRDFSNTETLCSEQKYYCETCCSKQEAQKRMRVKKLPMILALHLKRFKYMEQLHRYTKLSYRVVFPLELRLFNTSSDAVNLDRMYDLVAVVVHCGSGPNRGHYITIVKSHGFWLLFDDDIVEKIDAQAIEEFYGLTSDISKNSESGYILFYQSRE

Cc1cccc(NC(=O)CCl)c1C
inactive: USP42 0.0545 | USP46 -0.22 | USP47 -0.266 | USP48 -0.0682 | USP5 -0.738 | USP54 -0.507 | USP7 -0.293 | USP8 -0.346
